Data taken from PubChem BioAssay.
For some of these results: Measured potencies and affinities stand elsewhere. Active and inactive are the calls of the source.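 Rule for the calls, unless noted: active = primary screen hit whose fluorescence ratio, in both repeats, exceeds the weak agonist control mean by 3 SD; inactive = the rest.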

Assays:
[1] = test system: TRPC4 beta (transient receptor potential cation channel C4), mouse; assay: TRPC4 cation channel opening, retest – cell-based, Fluo4 calcium, HEK293 TRPC4beta/mu-opioid, duplicates, 10 µM, confirmation (AID 2426;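 active = fluorescence ratio normalized to control raised more than 50% in primary screen plus both repeat runs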); conditions: Fluo4 calcium fluorescence, at 10 µM; hits give high values
[2] = test system: transient receptor potential cation channel C4 beta (TRPC4), mouse; assay: TRPC4 cation channel opening, second retest – cell-based, second round, Fluo4, HEK293 TRPC4beta/mu-opioid, 1 µM, confirmation (AID 2461;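 active = primary screen active and over 50% activation in each of two duplicate runs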); conditions: Fluo4 calcium fluorescence, at 1 µM; hits give high values
[3] = test system: TRPC4 (transient receptor potential cation channel C4 beta), mouse; assay: potentiation of DAMGO EC20 TRPC4 response – cell-based, second round, Fluo-4, HEK293 TRPC4beta/mu-opioid, 1 µM, confirmation (AID 2554); conditions: DAMGO EC20, Fluo-4 calcium flux, at 1 µM; hits give high values
[4] = test system: TRPC4 beta (transient receptor potential cation channel C4), mouse; assay: potentiation of DAMGO EC20 TRPC4 response – cell-based, Fluo-4, HEK293 TRPC4beta/mu-opioid, confirmation (AID 2555;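 active = primary screen hit whose calcium fluorescence ratio, in both repeats, exceeds the weak agonist control mean by 3 SD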); conditions: DAMGO EC20, Fluo-4 calcium flux, at 10 µM; hits give high values
[5] = target: Short transient receptor potential channel 4 (Mus musculus) (UniProt Q9QUQ5); assay: blockers of DAMGO-evoked TRPC4 calcium flux – cell-based, Fluo4, HEK293 TRPC4beta/mu-opioid, confirmation (AID 2636;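 active = calcium signal cut by more than 3 SD below the full-agonist control yet still positive, in both repeats and the earlier primary screen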); conditions: at 10 µM; hits give high values
[6] = target: Short transient receptor potential channel 4 (Mus musculus) (UniProt Q9QUQ5); assay: blockers of DAMGO-evoked TRPC4 calcium flux – cell-based, second round, Fluo4, HEK293 TRPC4beta/mu-opioid, 1 µM, confirmation (AID 2637;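 active = calcium signal ratio cut to more than 3 SD under the fully stimulated control mean yet still positive, in both repeats and the primary screen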); conditions: at 1 µM; hits give high values
[7] = target: Short transient receptor potential channel 4 (Mus musculus) (UniProt Q9QUQ5); assay: calcium entry via TRPC4 opening agents – cell-based, HEK293 TRPC4/mu-opioid, Fluo-4 calcium, dose response (AID 434937;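 active = primary screen activator hit with a dose response curve and TRPC4 channel activation at any tested dose; inactive = no activation, no dose response, or not a primary hit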)
[8] = target: Short transient receptor potential channel 4 (Mus musculus) (UniProt Q9QUQ5); assay: potentiation of DAMGO-evoked TRPC4 calcium signal – cell-based, HEK293 TRPC4/mu-opioid, Fluo-4 calcium, EC20 DAMGO, dose response (AID 434941;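 active = earlier screen potentiator hit that boosts the TRPC4 ion channel at some dose, with a dose response; inactive = no potentiation, no dose response, or not a prior hit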;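 note: calcium entry triggered by an EC20 dose of DAMGO at the co-expressed mu-opioid receptor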)
[9] = target: Short transient receptor potential channel 4 (Mus musculus) (UniProt Q9QUQ5); assay: block of DAMGO-driven TRPC4 calcium entry – cell-based, HEK293 TRPC4/mu-opioid, Fluo-4 calcium, dose response (AID 434942;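 active = primary screen inhibitor hit that blocks the TRPC4 channel at some tested dose, yielding a dose curve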)
[10] = target: Short transient receptor potential channel 6 (Mus musculus) (UniProt Q61143); assay: TRPC6 blockade by TRPC4 inhibitor hits – cell-based, HEK293, membrane potential dye, duplicate, selectivity assay for TRPC4 inhibitor project, confirmation (AID 434948;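 active = active in primary screen and both duplicates, each dropping signal beyond three positive-control SD with fluorescence still positive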); conditions: HEK293 TRPC6, membrane potential dye fluorescence, at 10 µM, stimulated with maximal-effect acetylcholine; hits give high values
[11] = target: Short transient receptor potential channel 6 (Mus musculus) (UniProt Q61143); assay: TRPC6 opening by TRPC4 activator hits – cell-based, HEK293, membrane potential dye, duplicate, selectivity assay for TRPC4 activator project, confirmation (AID 434950;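 active = membrane potential signal rise above negative control mean plus 3 SD in both duplicates, also active in the earlier TRPC4 screen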); conditions: HEK293 TRPC6, membrane potential fluorescence, at 10 µM; activation: hits give high values; outcome: activation
[12] = target: Short transient receptor potential channel 6 (Mus musculus) (UniProt Q61143); assay: positive modulators of mouse TRPC6 channel – HEK293 cells, membrane potential dye, duplicate, selectivity assay for TRPC4 potentiator project, confirmation (AID 434952;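 active = compound raising the membrane signal above positive-control mean plus 3 SD in both repeats, and a primary screen hit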); conditions: HEK293 TRPC6, membrane potential dye fluorescence, at 10 µM, maximal acetylcholine added after compound; hits give high values
[13] = target: Short transient receptor potential channel 4 (Mus musculus) (UniProt Q9QUQ5); assay: calcium flux activators in TRPC4/5HT1a cells, counter-screen for TRPC4 activator project, cell-based, second counter screen, HEK293 TRPC4/5HT1a, Fluo-4 (AID 434977;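 active = calcium signal rise above buffer-control mean plus 5 SD in both duplicates, and also a hit in the primary screen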); conditions: Fluo-4 calcium flux, at 10 µM; hits give high values
[14] = serotonin-gated TRPC4 signal block – cell-based, second counter screen, HEK293 TRPC4/5HT1a, Fluo-4, counter-screen for TRPC4 inhibitor project, confirmation (AID 434978;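 active = primary screen active whose calcium signal fell more than 3 SD beyond the full-serotonin control mean in both duplicate plates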;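 for outcome: serotonin given first at submaximal then at maximal dose after compound preincubation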); conditions: Fluo-4 calcium flux, at 10 µM, serotonin added to trigger calcium flux; hits give high values
[15] = test system: TRPC4 (mouse), co-expressed with 5HT1a in HEK293; assay: enhancement of serotonin-evoked TRPC4 response – cell-based, second counter screen, HEK293 TRPC4/5HT1a, Fluo-4, counter-screen for TRPC4 potentiator project, confirmation (AID 434979;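 active = signal rise over 3 SD above mean of control wells given weak agonist, in both repeats and first screen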); conditions: Fluo-4 calcium flux, at 10 µM, serotonin added at its EC20 dose; hits give high values
[16] = nonspecific calcium rise without TRPC4 – cell-based, HEK293 mu-opioid receptor line, counter-screen for TRPC4 activator project, confirmation (AID 449723;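 active = hit in primary screen, with calcium signal over 5 SD above buffer well mean in both duplicates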;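 note: counter screen cells carry the mu-opioid receptor alone and lack TRPC4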); conditions: HEK293 mu-opioid cells, Fluo-4 calcium fluorescence, at 10 µM; hits give high values
[17] = nonspecific potentiation of DAMGO calcium response – cell-based, HEK293 mu-opioid receptor line, counter-screen for TRPC4 allosteric potentiator project, confirmation (AID 449724;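 active = calcium signal rise more than 3 SD above the low-dose agonist control mean, in both duplicate plates and the primary screen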); conditions: HEK293 mu-opioid receptor cells, Fluo-4 calcium flux, at 10 µM, compound added before EC20 DAMGO stimulus; hits give high values
[18] = nonspecific flux increase, KCNQ1-free cells – parental CHO cells, counter-screen for KCNQ1 potentiator project (AID 493006;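 active = duplicate-averaged activation above buffer control mean plus 5 SD of those controls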;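 for activation: fluorescence ratio of max minus min over baseline after K+ and Tl+ depolarization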); conditions: parental CHO-K1 cells, FluxOR thallium flux, at 10 µM; hits give high values
[19] = target: Potassium voltage-gated channel subfamily KQT member 1 (Homo sapiens) (UniProt P51787); assay: enhancement of KCNQ1 channel thallium flux – FluxOR thallium flux, CHO cells, duplicates, confirmation (AID 493007;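 active = potentiation averaged over duplicate wells exceeding buffer-only control mean by more than 3 SD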;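 for outcome: cells depolarized by a potassium plus thallium sulfate stimulus after compound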;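 for potentiation: 0% = buffer-only wells and 100% = R-L3 activator control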); conditions: KCNQ1 cell line, FluxOR thallium flux fluorescence, at 10 µM; hits give high values, % of reference activator effect, buffer zero
[20] = target: Potassium voltage-gated channel subfamily KQT member 2 (Rattus norvegicus) (UniProt O88943); assay: KCNQ2 thallium flux enhancement – KCNQ2-CHO-K1 cells, selectivity assay for KCNQ1 potentiator project (AID 493009;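 active = mean duplicate potentiation above the buffer control mean plus 5 SD of buffer wells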;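 note: assay conditions were tuned for KCNQ1 rather than KCNQ2 modulators; signal is max minus min fluorescence divided by baseline after thallium stimulus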); conditions: FluxOR thallium flux fluorescence, at 10 µM; hits give high values, scaled: buffer 0, activator control 100
Sequence of Potassium voltage-gated channel subfamily KQT member 2 (Rattus norvegicus) (O88943 whole entry, looked up): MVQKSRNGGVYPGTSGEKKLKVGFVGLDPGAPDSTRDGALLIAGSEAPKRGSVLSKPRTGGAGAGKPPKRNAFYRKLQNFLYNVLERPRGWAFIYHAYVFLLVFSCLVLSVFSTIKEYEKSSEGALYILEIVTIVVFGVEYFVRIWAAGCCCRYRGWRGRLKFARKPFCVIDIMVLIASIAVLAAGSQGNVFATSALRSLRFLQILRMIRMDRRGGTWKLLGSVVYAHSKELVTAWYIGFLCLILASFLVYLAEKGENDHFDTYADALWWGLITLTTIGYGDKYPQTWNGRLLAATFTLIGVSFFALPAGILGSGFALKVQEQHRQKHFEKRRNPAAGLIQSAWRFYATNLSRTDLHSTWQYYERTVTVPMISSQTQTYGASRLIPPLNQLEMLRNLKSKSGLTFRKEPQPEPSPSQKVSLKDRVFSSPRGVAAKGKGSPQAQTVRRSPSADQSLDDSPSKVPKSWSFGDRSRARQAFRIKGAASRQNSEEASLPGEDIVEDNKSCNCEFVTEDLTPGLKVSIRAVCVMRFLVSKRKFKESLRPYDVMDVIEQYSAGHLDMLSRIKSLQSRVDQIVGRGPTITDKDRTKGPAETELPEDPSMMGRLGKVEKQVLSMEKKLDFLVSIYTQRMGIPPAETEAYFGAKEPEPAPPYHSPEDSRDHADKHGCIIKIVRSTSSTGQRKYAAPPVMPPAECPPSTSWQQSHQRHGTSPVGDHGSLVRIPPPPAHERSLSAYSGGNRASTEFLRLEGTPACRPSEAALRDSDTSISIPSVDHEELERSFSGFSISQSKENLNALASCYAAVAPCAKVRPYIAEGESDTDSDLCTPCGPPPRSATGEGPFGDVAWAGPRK

Sequence of Short transient receptor potential channel 6 (Mus musculus) (Q61143 whole entry, looked up): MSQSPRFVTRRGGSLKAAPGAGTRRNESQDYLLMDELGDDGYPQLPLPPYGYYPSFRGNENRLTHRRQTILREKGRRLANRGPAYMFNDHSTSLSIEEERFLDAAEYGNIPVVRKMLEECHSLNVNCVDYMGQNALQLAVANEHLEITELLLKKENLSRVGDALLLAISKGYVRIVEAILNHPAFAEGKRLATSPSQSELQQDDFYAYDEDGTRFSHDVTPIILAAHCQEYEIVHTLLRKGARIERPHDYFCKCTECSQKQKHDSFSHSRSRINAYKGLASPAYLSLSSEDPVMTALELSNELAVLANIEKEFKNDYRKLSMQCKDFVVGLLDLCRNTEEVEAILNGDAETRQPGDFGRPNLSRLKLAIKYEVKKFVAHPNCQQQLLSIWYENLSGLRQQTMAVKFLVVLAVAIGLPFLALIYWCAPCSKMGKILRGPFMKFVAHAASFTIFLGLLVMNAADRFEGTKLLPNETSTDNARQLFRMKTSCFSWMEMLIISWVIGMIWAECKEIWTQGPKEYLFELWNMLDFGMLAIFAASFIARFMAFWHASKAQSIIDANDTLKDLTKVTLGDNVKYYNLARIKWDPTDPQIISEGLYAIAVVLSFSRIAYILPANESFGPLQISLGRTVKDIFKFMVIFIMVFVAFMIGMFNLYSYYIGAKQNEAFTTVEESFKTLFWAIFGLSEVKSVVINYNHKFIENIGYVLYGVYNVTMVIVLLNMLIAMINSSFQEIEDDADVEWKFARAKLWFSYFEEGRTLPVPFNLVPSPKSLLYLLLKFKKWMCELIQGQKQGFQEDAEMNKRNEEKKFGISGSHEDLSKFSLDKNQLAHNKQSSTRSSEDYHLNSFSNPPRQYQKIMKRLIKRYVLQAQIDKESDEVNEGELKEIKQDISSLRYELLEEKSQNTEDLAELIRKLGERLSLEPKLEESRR
Sequence of Potassium voltage-gated channel subfamily KQT member 1 (Homo sapiens) (P51787 whole entry, looked up): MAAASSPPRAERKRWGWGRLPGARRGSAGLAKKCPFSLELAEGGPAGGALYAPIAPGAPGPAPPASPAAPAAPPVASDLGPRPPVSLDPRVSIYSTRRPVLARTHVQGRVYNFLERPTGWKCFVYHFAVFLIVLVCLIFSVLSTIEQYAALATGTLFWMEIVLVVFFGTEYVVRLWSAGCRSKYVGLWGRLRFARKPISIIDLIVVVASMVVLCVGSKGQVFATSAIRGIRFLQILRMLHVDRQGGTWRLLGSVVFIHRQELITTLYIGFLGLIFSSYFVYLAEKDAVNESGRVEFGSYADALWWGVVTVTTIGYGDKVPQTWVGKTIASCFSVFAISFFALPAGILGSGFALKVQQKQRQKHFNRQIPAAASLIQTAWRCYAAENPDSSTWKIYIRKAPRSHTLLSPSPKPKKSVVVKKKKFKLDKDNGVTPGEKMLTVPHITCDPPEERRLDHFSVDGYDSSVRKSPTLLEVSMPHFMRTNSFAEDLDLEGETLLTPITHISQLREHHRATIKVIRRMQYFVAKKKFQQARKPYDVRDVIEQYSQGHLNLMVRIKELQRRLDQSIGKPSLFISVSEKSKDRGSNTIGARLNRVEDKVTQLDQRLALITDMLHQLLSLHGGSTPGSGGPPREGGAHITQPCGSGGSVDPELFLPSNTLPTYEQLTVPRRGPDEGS
Sequence of Short transient receptor potential channel 4 (Mus musculus) (Q9QUQ5 whole entry, looked up): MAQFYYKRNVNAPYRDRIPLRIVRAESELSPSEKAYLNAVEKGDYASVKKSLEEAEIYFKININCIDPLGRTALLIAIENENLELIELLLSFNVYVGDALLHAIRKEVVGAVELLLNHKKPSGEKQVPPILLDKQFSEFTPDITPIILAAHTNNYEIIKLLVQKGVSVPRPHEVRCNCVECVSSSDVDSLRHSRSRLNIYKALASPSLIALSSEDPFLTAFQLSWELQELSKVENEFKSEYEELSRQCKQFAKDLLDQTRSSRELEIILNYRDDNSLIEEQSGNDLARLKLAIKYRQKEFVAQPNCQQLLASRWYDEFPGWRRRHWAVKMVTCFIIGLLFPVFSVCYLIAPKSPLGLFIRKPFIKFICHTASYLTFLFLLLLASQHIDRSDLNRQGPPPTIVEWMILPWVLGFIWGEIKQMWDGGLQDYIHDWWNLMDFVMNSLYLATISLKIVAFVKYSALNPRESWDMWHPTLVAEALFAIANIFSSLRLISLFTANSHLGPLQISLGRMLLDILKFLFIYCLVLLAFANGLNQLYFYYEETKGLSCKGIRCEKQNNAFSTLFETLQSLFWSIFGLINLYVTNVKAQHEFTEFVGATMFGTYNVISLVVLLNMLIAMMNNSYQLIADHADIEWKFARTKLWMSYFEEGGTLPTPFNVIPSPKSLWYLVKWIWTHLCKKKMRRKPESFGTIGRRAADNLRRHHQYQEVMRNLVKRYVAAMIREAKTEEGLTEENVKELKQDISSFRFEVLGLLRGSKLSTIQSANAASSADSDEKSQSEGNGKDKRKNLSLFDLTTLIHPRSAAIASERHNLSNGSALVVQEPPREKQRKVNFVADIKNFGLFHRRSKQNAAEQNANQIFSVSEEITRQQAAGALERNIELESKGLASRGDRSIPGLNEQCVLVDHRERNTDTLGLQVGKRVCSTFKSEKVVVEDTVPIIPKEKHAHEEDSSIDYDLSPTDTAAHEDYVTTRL

Cc1cc(C)c2c(=O)n(CC(=O)Nc3cccc(Cl)c3C)sc2n1
active: potentiation [4] 14% | potentiation [15] 9.63%
inactive: outcome [1] | outcome [2] | outcome [3] | outcome [5] | outcome [6] | outcome [7] | outcome [8] | outcome [9] | outcome [10] | outcome [11] | outcome [12] | outcome [13] | outcome [14] | outcome [16] | outcome [17] | outcome [18] | outcome [19] | outcome [20]

Fc1ccc(CN2C3=NCCCN3c3ccccc32)cc1
inactive: outcome [1] | outcome [2] | outcome [3] | outcome [4] | outcome [5] | outcome [6] | outcome [7] | outcome [8] | outcome [9] | outcome [10] | outcome [11] | outcome [12] | outcome [13] | outcome [14] | outcome [15] | outcome [16] | outcome [17]

Cc1cc(OCCN2CCCCC2)nc2ccccc12
inactive: outcome [1] | outcome [2] | outcome [3] | outcome [4] | outcome [5] | outcome [6] | outcome [7] | outcome [8] | outcome [9] | outcome [10] | outcome [11] | outcome [12] | outcome [13] | outcome [14] | outcome [16] | outcome [17]
active: potentiation [15] 13.7%

CC(C)NS(=O)(=O)c1ccc(NC(=O)C(C)Oc2ccc(C(=O)c3ccccc3)cc2)cc1 (configuration not stated)
inactive: outcome [1] | outcome [2] | outcome [3] | outcome [5] | outcome [6] | outcome [7] | outcome [8] | outcome [9] | outcome [10] | outcome [11] | outcome [12] | outcome [13] | outcome [14] | outcome [16] | outcome [17] | outcome [18] | outcome [19] | outcome [20]
active: potentiation [4] 36% | potentiation [15] 30.1%

O=[N+]([O-])c1ccc(N2CCN(CCOc3nonc3-c3ccccc3)CC2)c(Cl)c1
inactive: outcome [1] | outcome [2] | outcome [5] | outcome [6] | outcome [7] | outcome [8] | outcome [9] | outcome [10] | outcome [11] | outcome [12] | outcome [13] | outcome [14] | outcome [16] | outcome [17]
active: potentiation [3] 10% | potentiation [4] 34% | potentiation [15] 20.3%

COc1cc(C2(c3ccc(O)c(OC)c3)C(=O)Nc3c(C)cc(Br)cc32)ccc1O
inactive: outcome [1] | outcome [2] | outcome [3] | outcome [5] | outcome [6] | outcome [7] | outcome [8] | outcome [9] | outcome [10] | outcome [11] | outcome [12] | outcome [13] | outcome [14] | outcome [16] | outcome [17] | outcome [20]
active: potentiation [4] 22% | potentiation [15] 71.7% | activation [18] 168% | potentiation [19] 36.5%

Cc1cc(OCc2cc(C(=O)NCC3(C)COC3)no2)cc(C)c1Cl
active: inhibition [5] 66% | inhibition [14] 40.6%
inactive: outcome [1] | outcome [2] | outcome [3] | outcome [4] | outcome [6] | outcome [7] | outcome [8] | outcome [10] | outcome [11] | outcome [12] | outcome [13] | outcome [15] | outcome [16] | outcome [17]
